Data: ChEMBL document CHEMBL3433997, “St. Jude Leishmania screening dataset” (2016)

These compounds were tested against Solute carrier family 2, facilitated glucose transporter member 1 (Homo sapiens) (UniProt P11166) (assay: ST_JUDE_LEISH: Cytotoxicity at 2uM final concentration against transgenic Leishmania Mexicana promastigotes LmGLUT1 that are glucose transport deficient and complemented with the human glucose transporter GLUT1. Activity is measured by DNA content using SYBR green in vitro).
Chain of Solute carrier family 2, facilitated glucose transporter member 1 (Homo sapiens) (P11166 whole entry): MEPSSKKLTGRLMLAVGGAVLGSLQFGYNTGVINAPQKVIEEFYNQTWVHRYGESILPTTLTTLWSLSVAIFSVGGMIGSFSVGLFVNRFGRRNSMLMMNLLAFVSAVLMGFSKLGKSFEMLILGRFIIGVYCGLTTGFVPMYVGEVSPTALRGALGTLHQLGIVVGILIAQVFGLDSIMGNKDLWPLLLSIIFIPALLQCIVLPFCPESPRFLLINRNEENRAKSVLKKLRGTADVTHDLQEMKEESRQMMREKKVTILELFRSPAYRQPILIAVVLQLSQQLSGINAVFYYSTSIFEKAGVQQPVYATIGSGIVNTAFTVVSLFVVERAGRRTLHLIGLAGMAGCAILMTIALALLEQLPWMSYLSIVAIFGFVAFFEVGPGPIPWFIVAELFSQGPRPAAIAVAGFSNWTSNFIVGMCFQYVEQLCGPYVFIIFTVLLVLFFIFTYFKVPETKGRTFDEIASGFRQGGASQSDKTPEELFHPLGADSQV
Type: functional
With `CCN(CC)CCN(Cc1ccc(-c2ccc(C(F)(F)F)cc2)cc1)C(=O)Cn1c(CCc2ccc(F)c(F)c2F)nc(=O)c2ccccc21` the inhibition was 8.82%.
`Cc1cnc(-c2ccc(NC(=O)c3coc4ccc(N5CC(C)N(C)C(C)C5)cc34)cc2)o1` (centres undefined) showed an inhibition of -0.6%.
`O=C(Nc1cc(Cl)cc(Cl)c1)c1cc(Cl)c(=O)n(Cc2ccc(Cl)cc2)c1` gave an inhibition of 3%.
`COc1ccc2c(c1C1CCN(CCCCNC(=O)c3ccc(-c4ccc(Cl)cn4)cc3)CC1)CCCC2` gave an inhibition of 2.21%.
`COc1ccc(NC(C)C(=O)Nc2ccc(Br)cc2)cc1S(=O)(=O)N1CCCCC1` (centres undefined) was tested, and the inhibition was -1%.
Work on `CNCCNc1nccc(N2CCc3ncnc(Nc4ccc(OCc5cccc(F)c5)c(Cl)c4)c3C2)n1` yielded an inhibition of 3.85%.
`O=C(CN1CCN(C(=O)c2ccco2)CC1)Nc1ccccc1Br` showed an inhibition of -1.39%.
Compound `CN1CCCN(Cc2cccc(-c3cccc(NC(=O)c4cccc(C#N)c4)c3)c2)CC1` has an inhibition of 12.8%.
`CCOC(=O)c1ccc(NCc2ccccn2)cc1` was tested, and the inhibition was 3.11%.
With `Cc1ccc(NC(=S)NC2CCN(CCCCCNC(=O)/C=C/c3ccc(Cl)c(Cl)c3)CC2)cc1Cl` the inhibition was -0.23%.
For `CCS[C@@H]1O[C@H](COC(=O)c2ccccc2)[C@H](OC(=O)c2ccccc2)[C@H](OC(=O)c2ccccc2)[C@H]1OC(=O)c1ccccc1`, the inhibition was 1.02%.
For `COc1ccc(-c2ccc(CNCc3ccccc3)cc2)cc1S(=O)(=O)NCCN1CCCC1`, the inhibition was 4.97%.
`COc1cc(NCC(O)CNc2cc(OC)c3ccccc3n2)nc2ccccc12` showed an inhibition of 33.2%.
Work on `COc1cccc(NC(=O)Nc2c(-c3cccc(C(F)(F)F)c3)c(C(F)(F)F)nn2C)c1` yielded an inhibition of 0.7%.
